# This is a sample that favours compounds with a hit; in the whole collection about 2.8% have one here.
# CBFb RUNX1 block = qHTS Assay for Compounds Blocking the Interaction Between CBF-beta and RUNX1 for the Treatment of Acute Myeloid Leukemia; AlphaScreen CBFb-His/RUNX1-biotin binding, biochemical; Potency, µM (top dose mostly 59.8 µM), for inactives: at the highest dose activity, negative = inhibition, hits mostly inhibitors; 230,000 tested, under 10 active; also: % of control where 0% means no effect
#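 AlphaScreen binding: CBFb-His and RUNX1-biotin (30 nM each) preincubated 20 min, compound added for 15 min, then nickel and streptavidin beads for 90 min, all at room temperature. Disruption of the interaction by any mechanism counts as activity.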
# a7 integrin act = qHTS for Activators of Integrin-Mediated Alleviation for Muscular Dystrophy; alpha7betagal myoblasts, beta-gal FDG fluorescence, 48 h; Potency, µM (titrated, usually from 38.3 µM), for the others: at the highest dose activation, hits mostly activators; actives 0.064% (n = 350,000);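 also: potency is read from the fitted curve at half-maximal effect; 100% = response of the positive control SU9516; nearly all actives have a fitted effect of over 60% in size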
#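 alpha7betagal+/- myoblasts (passage 13, 250/well) treated 48 h at 37C with compounds at 1:260 dilution of DMSO stock. Lysed, then beta-galactosidase activity read as FDG fluorescence (ex 480/em 540) after 30 min, with pre-read for autofluorescence.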
# PTHR1 agonist = qHTS for PTHR1 Agonists: Primary Screen | actives 0.075% (n = 410,000) | HEK293 GP2 PTHR1 cells, GloSensor cAMP luminescence, 1 h | Potency, µM (series often up to 115 µM), without a hit: top-dose activation, usual class: activators | Parathyroid hormone/parathyroid hormone-related peptide receptor (Homo sapiens), Q03431; also: potency is read from the fitted curve at half-maximal effect; nearly all actives have a fitted effect of over 55% in size
#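 HEK-293-derived GP2 cells expressing PTHR1 and a GloSensor cAMP reporter, 3,000/well, plated overnight, given luciferin plus IBMX (each 0.5 mM as added) for 1 h at 37 °C, then compound for 1 h at 37 °C. Luminescence was read after 15 min at room temperature.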
# DRD3 agonist = qHTS of D3 Dopamine Receptor Agonist: qHTS. D3R DiscoveRx beta-arrestin cells, luminescence, 90 min. max activation, %. actives 0.58% (n = 410,000); in the data active = max activation above about 30%; also: 0% is about no effect
# Target sequence (P35462 whole entry, looked up): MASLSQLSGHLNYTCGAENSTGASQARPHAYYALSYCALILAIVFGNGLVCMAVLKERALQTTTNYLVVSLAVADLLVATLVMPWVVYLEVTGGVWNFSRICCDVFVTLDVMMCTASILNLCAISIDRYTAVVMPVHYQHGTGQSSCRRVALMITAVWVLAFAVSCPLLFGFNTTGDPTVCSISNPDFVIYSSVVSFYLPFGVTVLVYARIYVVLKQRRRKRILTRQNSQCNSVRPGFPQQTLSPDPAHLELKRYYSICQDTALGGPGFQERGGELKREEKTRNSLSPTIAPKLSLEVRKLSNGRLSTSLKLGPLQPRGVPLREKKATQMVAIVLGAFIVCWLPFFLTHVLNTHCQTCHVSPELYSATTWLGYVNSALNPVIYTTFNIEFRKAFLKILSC
#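 Agonist-mode cell screen: cells plated at 1500/well and incubated overnight at 37 °C, then exposed to library compounds for 90 min at 37 °C. Detection reagent was added for 30–60 min at room temperature, and luminescence was read.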
# MBNL1 CUG block = qHTS Assay for Inhibitors of MBNL1-poly(CUG) RNA binding; Muscleblind-like protein 1 (Homo sapiens), Q9NR56; TR-FRET MBNL1-His/biotin-(CUG)12 binding, 665/545 ratio; Potency, µM (doses to about 57.5 µM), inactives show top-dose activity change, negative = inhibition, usual class: inhibitors; actives 0.036% (n = 280,000); AID 2675, 2010; active = well fitted inhibition curve with a large enough effect in the signal ratio, with a control signal flat, not every such curve was filed as active; inconclusive = small, poorly fitted or top-dose-only effect, or effect the other way, or a change in a side signal; inactive = no such curve, though single readings can be large or run the other way; the % refers to the signal ratio; also: potency is read from the fitted curve at half-maximal effect; % is scaled to controls: 0 for no effect and ±100 for the full control effect
# Target sequence (Q9NR56 whole entry, looked up): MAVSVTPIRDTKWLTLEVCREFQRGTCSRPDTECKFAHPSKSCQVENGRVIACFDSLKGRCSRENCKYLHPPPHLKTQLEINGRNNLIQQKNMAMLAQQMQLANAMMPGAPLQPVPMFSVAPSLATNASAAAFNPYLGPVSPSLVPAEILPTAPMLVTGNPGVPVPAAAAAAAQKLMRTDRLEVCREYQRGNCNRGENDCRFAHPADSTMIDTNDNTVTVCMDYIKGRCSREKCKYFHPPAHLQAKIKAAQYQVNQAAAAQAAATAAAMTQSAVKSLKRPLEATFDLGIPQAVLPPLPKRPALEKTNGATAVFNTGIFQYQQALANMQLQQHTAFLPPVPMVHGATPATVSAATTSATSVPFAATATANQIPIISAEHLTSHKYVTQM
#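 His-tagged MBNL1 binding to biotinylated (CUG)12 RNA was measured by TR-FRET using terbium anti-His antibody (0.055 ng/ul final) and streptavidin-XL665 (5 nM final). Compounds were titrated 92 nM to 58 uM; 60 min at room temperature.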
# D3 antag = qHTS of D3 Dopamine Receptor Antagonist: qHTS. D(3) dopamine receptor (Homo sapiens), P35462. D3R cells, DiscoveRx beta-arrestin luminescence, antagonist mode; stronger effect = lower value. max response, negative = inhibition, %. actives 2.5% (n = 360,000); in the data active = max response below about -50%; inconclusive = no clear call, values can overlap the other calls; also: % is scaled to controls: 0 for no effect and ±100 for the full control effect
#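 Cells expressing the human receptor were seeded at 1500 cells/well, incubated overnight at 37 degrees C in 5% CO2, then exposed to library compounds with dopamine controls for 90 minutes at 37 degrees C before luminescent detection.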
# The depositor's hits bear a star; i = inactive; ? = inconclusive; . = no result shown; [ ] = remark or other dose. Unless noted, calls follow the shape of the dose curve; as a rule, active = well fitted curve in the direction sought with a large enough effect; inconclusive = small, poorly fitted or top-dose-only effect, or another doubt; inactive = no such curve, though single readings can be large; an effect the other way counts as inactive or inconclusive.
SMILES,CBFb RUNX1 block,a7 integrin act,PTHR1 agonist,DRD3 agonist,MBNL1 CUG block,D3 antag
COc1cc2c(cc1OC)C(c1cc3cc(C)ccc3[nH]c1=O)N(C(=O)c1ccco1)CC2 (stereo not drawn),.,-25.4%,i,37.3*,-1.0%,9.9
COc1ccccc1N1CCN(Cc2cc(Br)c(O)c3ncccc23)CC1,?,-34.0%,3.0%,-18.3,15.0%,-83.8*
COc1ccc(CN(Cc2ccco2)c2cnc(S(C)(=O)=O)nc2C(=O)Nc2ccc(C)c(Cl)c2)cc1,.,.,-13.3%,3.5,.,.
NNc1nc(-c2ccccc2Cl)nc2ccccc12,.,-18.0%,-6.1%,-9.5,-6.0%,-92.1*
CCNC(=O)/C(C#N)=C/c1c(N2CCN(c3ccccc3)CC2)nc2c(C)cccn2c1=O,.,-0.8%,-7.1%,-26.2,16.2%,-68.5*
COc1cc(NC(=O)CCN2CCN(c3ccccc3OC)CC2)cc(OC)c1,.,4.7%,-24.8%,-3.4,.,-99.2*
Cc1ccc2nc(SCC(=O)OCc3ccccc3)nc(=O)n2c1,.,14.5%,5.5%,-1.3,.,-55.4*
O=C(NCc1ccc2c(c1)OCO2)c1cc(-c2ccccc2Cl)on1,11.4%,10.0%,i,-0.1,-4.5%,-58.8*
Cc1ccc(S(=O)(=O)N2CCCC2CNC(=O)c2ccc(F)c(F)c2)cc1 (stereo not drawn),.,-18.6%,-27.2%,1.4,.,0.0
O=[N+]([O-])c1cccc(S(=O)(=O)N2CCN(S(=O)(=O)N3CCOCC3)CC2)c1,.,10µM*,-52.4%,3.5,9.2%,11.1
Cc1onc(-c2c(Cl)cccc2Cl)c1C(=O)NCC1CCCO1 (stereo not drawn),7.1%,2.8%,i,9.4,-4.7%,-104.5*
OCCN1CCN(Cc2cc(Br)cc(Br)c2O)CC1,2.1%,-7.0%[7.66 µM],?,-25.9,2.1%,-51.4*
O=C(Cn1ncc(Cl)c(Cl)c1=O)Nc1ccc2c(c1)OCO2,.,-73.9%,-26.6%,-16.3,.,?
CC(C(=O)Nc1sc2c(c1C(=O)NCc1ccco1)CCCC2)N1C(=O)c2ccccc2C1=O (stereo not drawn),-2.8%,16.7%,6.4%[57.5 µM],-2.0,-3.7%,-64.9*
CCc1cnc2c(c1SCc1c(F)cccc1Cl)c(=O)n(C)c(=O)n2C,.,.,-4.1%,-6.5,.,.
Cc1noc(C)c1CSCC(=O)Oc1ccc(N(C)S(=O)(=O)c2ccc(Cl)cc2)cc1,.,5.9%,-17.6%,35.8*,.,-4.3
Clc1cc(Cl)cc(C2=NCCC(c3ccccc3)O2)c1 (stereo not drawn),10.9%,.,.,.,0.8%,.
c1ccc2c(NCCc3c[nH]c4ccccc34)c3ccccc3nc2c1,.,-58.8%,-23.4%,-2.2,?,?
COCCCNCCCCOc1ccc(OCc2ccccc2)cc1,2.6%,-64.5%,i,-2.1,-8.7%,-10.9
Cc1ccc(N2C(=O)N3[C@H](c4cccc(C)c4)[C@@H]4C(=O)N(Cc5ccccc5)C(=O)[C@@H]4[C@]3(C)C2=O)cc1,.,24.1%,-8.2%,0.5,.,?
CCOC(=O)c1ccc(NC(=O)Cn2nnc(-c3ccccc3C)n2)cc1,4.3%,-24.4%,i,5.7,-5.3%,1.4
OC(c1cccnc1)c1nc(-c2cccc(F)c2)cs1 (stereo not drawn),.,.,i,11.5,.,15.1
CC(=O)Nc1cc(-c2cccc(C(=O)NCCN(C)C)c2)cn2c(-c3ccccc3)cnc12,.,.,-17.0%,-23.6,.,-51.6*
CC(=O)N(CCCN(C)C)Cc1ccccn1,5.4%,7.4%,i,44.2*,.,0.0
CCCc1cnc2c(c1SCC(=O)Nc1ccc([N+](=O)[O-])cc1)c(=O)n(C)c(=O)n2C,.,.,-7.2%,-5.4,.,.
SMILES,CBFb RUNX1 block,a7 integrin act,PTHR1 agonist,DRD3 agonist,MBNL1 CUG block,D3 antag
COc1cc(OC)nc(Oc2cc(C=O)ccc2OC)n1,.,-8.6%,-2.6%,7.6,-10.7%,-9.0
COc1ccc(CCN(C(=O)c2snc(C(N)=O)c2N)C(C(=O)NCC2CCCO2)c2ccc(F)cc2)cc1OC (stereo not drawn),.,13.3%,-16.6%,35.6*,11.1%,10.1
Cc1ccc(C(C[N+](=O)[O-])c2c(C)[nH]n(-c3ccccc3)c2=O)cc1 (stereo not drawn),-0.8%,-17.5%,-12.3%,-36.1,?,-63.5*
Cc1ccc(C(=O)N/C(=C/c2cccc([N+](=O)[O-])c2)C(=O)NC(C)C)cc1,-8.5%,23.9%,-15.5%,1.6,?,3.3
CN(C)CCn1c(NC(=O)c2ccc(Cl)cc2)nc2ccccc21,-6.5%,-38.7%,-4.5%[57.5 µM],-24.2,2.6%,-57.2*
CC1CCCN(CCOCCSc2ccccc2)C1 (stereo not drawn),1.8%,-20.5%,i,-12.2,-11.5%,-72.6*
COc1cccc2c1C(=O)c1c(O)c3c(c(O)c1C2=O)C[C@@](O)(C(=O)CO)C[C@@H]3O[C@H]1C[C@H](N)[C@H](O[C@@H]2CCCCO2)[C@H](C)O1,.,.,.,-16.8,.,.
CCc1ccccc1NC(=O)[C@@H](c1ccccc1)N1Cc2ccccc2C1=O,.,.,-36.9%,-3.8,.,.
O=C(Nc1nc(-c2cccc([N+](=O)[O-])c2)cs1)C(c1ccccc1)c1ccccc1,?,13.5%,-2.4%[57.5 µM],-2.5,3.2%,-52.8*
CC1CCN(CCCNC(=O)COc2cc(=O)n(C)c3ccccc23)CC1,2.6%,0.0%,i,-7.2,-5.7%,-74.8*
Cc1ccc(Cl)cc1-c1cc(C(=O)NCc2ccccc2)[nH]n1,.,.,i,-14.4,.,-51.1*
c1ccc(-n2nnnc2NCCc2c[nH]c3ccccc23)cc1,0.2%,-8.5%,-16.5%,-3.5,-1.8%,-52.1*
COc1ccccc1N=c1oc2cc(O)ccc2cc1C(N)=O,0.9%,-7.9%,-11.4%,-9.9,?,-53.6*
CCCc1nnc(SCC(=O)N2CCCC(C)C2)n1CCCOC (stereo not drawn),7.3%,-15.8%,i,1.1,-16.4%,12.1
c1ccc(N2CCN(c3nc4ccccc4n4cnnc34)CC2)cc1,0.7%,10.5%,-18.6%,-0.4,-8.2%,30.8
Cc1cccc(N2CCN(S(=O)(=O)c3cc(-c4cc(C)no4)ccc3C)CC2C)c1 (stereo not drawn),.,-28.3%,-7.1%,3.6,6.9%,-29.0
Cc1ccn2c(CNCC3OCCc4ccccc43)c(C(=O)N3CCCCCC3)nc2c1 (stereo not drawn),-2.9%,-27.8%,-19.5%,-12.7,-6.3%,-80.9*
